Data as given in ChEMBL document CHEMBL3988442, “University of Dundee, Small-Polar-MMV Screening Library” (2021).
The campaign covered roughly 48,000 compounds. About 13,000 (27%) showed an effect of 50% or more. The list shows a part of the results.

test system: Wolbachia pipientis; assay: Anti-Wolbachia Cell-Based Screen; type: functional; set-up: scale not given: in the data most compounds retested in dose-response had high values; details: 5 µM

SMILES | Percent Effect [%]
CC(C)N1CCC(CC(=O)NC(C(=O)O)c2cc(F)ccc2F)CC1 (stereo unspecified) | 9.298
COCCN(Cc1cccs1)C(=O)c1ccc(=O)n(C)c1 | -19.51
Cc1nnc(C(C)Nc2cccc(COCC(F)(F)C(F)F)c2)o1 (stereo unspecified) | 6.562
CC(C)(NCc1cccc(C#N)c1)c1ccc2c(c1)OCO2 | 0.8425
Cn1nnc2c1CCN(CC1CC1)C2COCC1CC1.O=C(O)C(F)(F)F (stereo unspecified) | 12.72
CC(C)c1nc(O)c2nnn(C[C@H]3CCCN(Cc4ccsc4)C3)c2n1 | 131.3
Cc1ccc(C(=O)CN2C(=O)c3ccccc3CS2(=O)=O)c(C)c1 | -19.51
COCCNC(=O)[C@]12COC[C@H]1CN(C1CCOCC1)C2 | -42.69
COCCN1CCO[C@@H]2CN(C(=O)Cc3ccc(F)cc3)CC[C@@H]2C1.O=C(O)C(F)(F)F | 12.24
CN(CC1CCOC1)S(=O)(=O)c1cccc(C(=O)N2CCCCCC2)c1 (stereo unspecified) | 127.8
CSCCC(NC(=O)c1ccc2ccccc2n1)C(=O)NC(C)C (stereo unspecified) | 0.7963
CCCC(C)CS(=O)(=O)NCCc1csc(N2CCCC2)n1 (stereo unspecified) | 5.842
CN(C)Cc1nc(C(C)(C)NC(=O)C2CC(=O)N(CC3CC3)C2)no1 (stereo unspecified) | -8.829
CS(=O)(=O)NC1CCCN(C(=O)c2cccnc2)C1 (stereo unspecified) | 108.4
O=C1COc2ccccc2N1CCCn1cnnn1 | -11.05
CCN1C(=O)CC(c2cccnc2)C12CCN(c1ncc(F)cn1)CC2 (stereo unspecified) | -11.62
Cl.Cn1ncc2c1CCCC2NCc1ccc(Br)s1 (stereo unspecified) | -6.912
O=C(O)C(F)(F)F.O=C(O)C(F)(F)F.c1cc2c(cc1CN1C[C@@H]3COC[C@@H](N4CCCC4)[C@@H]3C1)OCO2 | 5.593
CCN(Cc1cnn(C)c1)S(=O)(=O)N1CCCC1c1ccco1 (stereo unspecified) | 12.89

SMILES | Percent Effect [%]
CCN1CCN(C)C2(CCN(Cc3ccsc3)CC2)C1=O.O=C(O)C(F)(F)F.O=C(O)C(F)(F)F | 94.35
CN(Cc1cccnc1)Cc1cn2c(n1)CN(C1CCOC1)CC2.O=C(O)C(F)(F)F.O=C(O)C(F)(F)F.O=C(O)C(F)(F)F (stereo unspecified) | 86.19
Cc1ccc2nc(C3CCCN3Cc3nnc(C)s3)[nH]c2c1 (stereo unspecified) | -155.9
Cn1c2c(c(=O)n1C)CN(C(=O)c1ccsc1)CCC2 | -11.42
Clc1cc(CN2CCCC(Cn3cncn3)C2)c2ncccc2c1 (stereo unspecified) | -5.34
CC(=O)N1CC2(CCN(S(=O)(=O)N(C)C)CC2)C2(CCNC2=O)C1 (stereo unspecified) | -32.61
CC1(C)Cc2nc(C(C)(C)C)ncc2C(NC(=O)C2(N)CC2)C1 (stereo unspecified) | 76.58
Cc1cc(C(=O)N2CCC(Nc3cccnn3)CC2)no1 | 29.64
Cc1nnc(CN2CCCCC2c2nc(-c3ccccc3)no2)s1 (stereo unspecified) | -13.6
Cn1cc(CN2CCc3c(cnc(-c4ccccc4)c3C(=O)O)C2)cn1.O=C(O)C(F)(F)F.O=C(O)C(F)(F)F | -3.13
Cc1ccc(CN(C)Cc2nc3ccc(F)cc3[nH]2)cn1 | 92.16
CN1C(=O)CCc2cc(NC(=O)C3CCCC3)ccc21 | -13.79
Cc1ccc(-n2cnc(Cl)c2CO)cc1 | 81.89
N#Cc1ccc(NCCNc2ccc(C(F)(F)F)cn2)nc1 | -10.16
CCn1cc(NC(=O)NCC(O)CN2CCc3ccccc3C2)cn1 (stereo unspecified) | 9.53
CC(C)c1nc(C2CCCN2c2ncc(C(N)=O)cc2Cl)no1 (stereo unspecified) | -26.86
Cc1nc(C(=O)N2CCC(c3nnc(Cn4ccnc4)n3C)CC2)cs1 | 92.58
CC(C)(C)c1nc2cc(NC(=O)Cn3ccc(=O)[nH]c3=O)ccc2o1 | -2.056
COc1cccc(N2CC3(CCN(c4cnccn4)C3)CC2=O)c1 (stereo unspecified) | -7.581

SMILES | Percent Effect [%]
O=C(O)C(F)(F)F.O=C(c1ccsc1)N1CCC2(CCN(Cc3ccccn3)C2=O)C1 (stereo unspecified) | 124
O=C(O)C(F)(F)F.O=C(O)C(F)(F)F.c1cncc(COCc2nnc3n2CCN(Cc2ccco2)C3)c1 | -13.62
CC(=O)c1ccc(NC(=O)C(NC(=O)Nc2ccccc2)C(C)C)cc1 (stereo unspecified) | 128.1
CC(c1ccccc1F)N(C(=O)CSCC(N)=O)C1CC1 (stereo unspecified) | -1.119
CC(C)COC(C)C(=O)N1CCN(S(C)(=O)=O)CC1 (stereo unspecified) | -15.22
COCCNC(=O)c1cc(OC)ccc1Br | 8.343
Cc1csc(C2CCCCN2C(=O)c2c[nH]c(C)n2)n1 (stereo unspecified) | 62.15
CC(O)(CCc1ccccc1)CNC(=O)c1ccc(F)cc1 (stereo unspecified) | -3.449
CC1=Nc2c(c(O)nn2C(C)C)C(c2cnn(C)c2)S1 (stereo unspecified) | 103.6
CCc1nc2c(N3CCC4(CC3)CNC(=O)C4)ncnc2o1 | 4.745
CC(O)CN1CCC(CNCc2ccc(S(C)(=O)=O)cc2)CC1 (stereo unspecified) | -7.013
O=C(O)[C@]12CN(CC3CCC3)C[C@H]1CN(c1cnccn1)C2 | 5.69
CC(C)(NS(C)(=O)=O)c1nc(-c2ccncc2)no1 | 92.68
COCC(=O)NCc1cc(=O)n2c(n1)CN(Cc1ccccc1)CCC2.O=C(O)C(F)(F)F | 93.29
c1cncc(CN(CCCn2ccnc2)CC2CCOC2)c1 (stereo unspecified) | 114.4
Cc1ccsc1CCNC(=O)C1(Oc2cccnc2C)CCNCC1 | 14.81
CN(C)S(=O)(=O)N1C[C@@H]2CC[C@H](C1)N(C/C=C/c1ccc(F)cc1)C2 | 19.59
CS(=O)(=O)CCc1ncnn1-c1ccc(F)c(Cl)c1 | -1.677
